Screens as filed in PubChem.
Compounds with a hit are over-represented: about 27% of the library has one in this group of screens.
CYP2C19 inhib: blocks human cytochrome P450 2C19. CYP2C19 Supersomes, luciferin-H EGE luminescence, 30 min. inhibition, % at 5 µM. hit rate 21% among 96,000;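 active = CYP2C19 inhibition above a set limit at 5 µM in the primary screen, cut at about 50% in these data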;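 note: plate controls were negative control wells for no effect and 2.5 mM tranylcypromine positive control for full effect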
Cav3 T inh: blocks human Cav3.2 T-type calcium channel; B-score at 10 µM; O95180; Cav3.2-expressing cells, Fluo-4 calcium fluorescence FDSS; stronger effect = lower value; hit rate 4% among 100,000;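 active = single-dose well whose peak fluorescence ratio is a statistical outlier from its plate by either plate-standardised score or position-corrected B-score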
CYP2C9 activ: activators of human CYP2C9. P11712. recombinant CYP2C9, luciferin-H conversion, luminescence; stronger effect = higher value; factor 1 = untreated enzyme, 0 = blocked. activation factor at 5 µM. hit rate 1.4% among 96,000;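 active = activation factor of 2 or more for CYP2C9 at a 5 µM dose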;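 note: 0 = sulfaphenazole-blocked wells and 1 = vehicle-only wells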
Target sequence (P11712 whole entry, looked up): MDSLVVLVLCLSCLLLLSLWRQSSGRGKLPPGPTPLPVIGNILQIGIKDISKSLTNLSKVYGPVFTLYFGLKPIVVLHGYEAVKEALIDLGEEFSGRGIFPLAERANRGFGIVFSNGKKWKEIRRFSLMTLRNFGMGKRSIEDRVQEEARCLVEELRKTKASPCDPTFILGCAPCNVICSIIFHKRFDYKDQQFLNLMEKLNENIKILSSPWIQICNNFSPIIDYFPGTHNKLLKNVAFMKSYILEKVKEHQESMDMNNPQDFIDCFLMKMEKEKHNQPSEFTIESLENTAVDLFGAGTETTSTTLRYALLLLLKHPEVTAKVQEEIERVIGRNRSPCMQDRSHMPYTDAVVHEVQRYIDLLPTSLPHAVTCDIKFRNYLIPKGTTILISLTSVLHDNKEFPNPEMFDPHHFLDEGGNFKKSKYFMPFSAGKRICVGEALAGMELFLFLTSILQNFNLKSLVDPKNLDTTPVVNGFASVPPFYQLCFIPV
CYP2C19 activ: cytochrome P450 2C19 (human) activation. AID 1025. P33261. activation factor at 5 µM. 96,000 tested, under 10 active. recombinant CYP2C19, luciferin-H EGE luminescence; stronger effect = higher value; 0 = fully inhibited enzyme, 1 = untreated enzyme;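 active = activation factor of at least 2 at 5 µM in the primary screen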;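 note: 0 = wells with 2.5 mM tranylcypromine and 1 = vehicle-only wells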
CYP2C9 inhib: human CYP2C9 inhibition; P11712; CYP2C9 Supersomes, luciferin-H conversion, luminescence; inhibition, % at 5 µM; hit rate 20% among 96,000; AID 777;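 active = blocking of liver enzyme CYP2C9 beyond about 50% at 5 µM, limit read from the data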
* = called active by the depositor; nt = not tested or not shown.

SMILES	CYP2C19 inhib	Cav3 T inh	CYP2C9 activ	CYP2C19 activ	CYP2C9 inhib
Oc1ccc(C2=CCNCC2)cc1O	nt	0.058	nt	nt	nt
Cc1nc2cc(F)ccc2n1C1CCN(Cc2nnnn2CCc2ccccc2)CC1	62.2*	-0.554	0.4	0.4	61.9*
CCCCn1c(O)c(C(C)=Nc2ccc(C(=O)O)cc2)c(=O)[nH]c1=O	0.7	0.0988	1	1	-1.3
COc1cc([C@@H]2c3cc4c(cc3[C@@H](OC)[C@H]3COC(=O)[C@H]23)OCO4)cc(OC)c1O	nt	-1.83	nt	nt	nt
Fc1ccc2c(c1)nnn2C1CCN(Cc2c(Cl)cccc2Cl)CC1	nt	-0.0149	nt	nt	nt
CCOC(=O)c1ccc(N2C(=O)CC(N3CC=C(c4ccc(F)cc4)CC3)C2=O)cc1 (stereo unspecified)	37.3	-0.867	0.4	0.6	64.5*
O=C(C1CC(c2ccccc2O)=NO1)N1CCC2(CC1)OCCO2 (stereo unspecified)	100.0*	0.373	1	0	3.1
Nc1c(C(=O)NCCc2ccccc2)c2nc3ccccc3nc2n1CCN1CCOCC1	67.2*	-0.373	0	0.3	97.1*
O=C(Nc1ccc(Cl)cc1)Nc1nccs1	4.4	-2.12	0.7	1	25.3
COc1ccc(CNCC(=O)N2CCC3(CC2)OCCO3)cc1	30.3	0.862	1	0.7	-4.1
CCCCN1C(=O)C(C2c3ccccc3C(=O)N2Cc2ccccc2)C(=O)NC1=S (stereo unspecified)	18.4	nt	0.5	0.8	54.0*
Cc1ccc(C2(O)CCN3CCCCC32)cc1 (stereo unspecified)	-7.8	-0.28	1.1	1.1	-13.9
COc1cc(/C=C2\C(=O)NC(=O)N(c3ccccc3)C2=O)cc(OC)c1OC	7.4	0.0406	1.2	0.9	-18.7
CCCCn1c(O)c(C(CC)=NC(C)c2ccccc2)c(=O)[nH]c1=O (stereo unspecified)	71.2*	-3.24	0.1	0.3	90.9*
CCOc1ccccc1N1C(=O)NC(=O)/C(=C/c2ccc3c4c(cccc24)CC3)C1=O	6.6	-1.16	4.1*	0.9	-306.3
COC(=O)C1=C(c2cc3ccccc3s2)C[C@@H]2CC[C@H]1N2C(=O)NCc1ccco1	nt	-2.72	nt	nt	nt
Cc1ccc(-n2nc(C)c(C3C(C#N)=C(N)Oc4c3c(=O)oc3ccccc43)c2Cl)cc1 (stereo unspecified)	40.8	nt	0	0.6	98.0*
COP(=S)(OC)SCN1C(=O)c2ccccc2C1=O	98.5*	0.0366	0.3	0	70.7*
O=c1c(C=NCCN2CCNCC2)c(O)n(C2CCCCC2)c(=O)n1C1CCCCC1	20.6	-0.272	0.8	0.8	18.4
Nc1c(C(=O)NCCN2CCOCC2)c2nc3ccccc3nc2n1Cc1ccco1	17.2	-1.74	0.7	0.8	27.1
Cn1c2ccccc2c2c(C(=O)N3CCC4(CC3)OCCO4)cn(C3CCCCC3)c(=O)c21	51.4*	-5.05*	0.3	0.5	69.3*
CN(C)C(=O)Oc1c(Cl)cc(Cl)c2ccccc12	31.8	-0.651	3.1*	0.7	-210.4
C/C=C(\C)C(=O)OC1C(C)=C2C(C1OC(=O)CCCCC)C(C)(OC(C)=O)CC(OC(=O)CCC)C1(O)C2OC(=O)C1(C)O (stereo unspecified)	nt	4.29*	nt	nt	nt
FC(F)(F)c1ccc2c(c1)nnn2C1CCN(Cc2nnnn2Cc2ccccc2)CC1	48.1	nt	0.1	0.5	92.6*
COC(=O)CSC1=NP(=S)(SCC(=O)OC)N2CCCC2=C1C#N (stereo unspecified)	49.1	1.53	0.7	0.5	32.7
SMILES	CYP2C19 inhib	Cav3 T inh	CYP2C9 activ	CYP2C19 activ	CYP2C9 inhib
Fc1ccccc1CCNCc1cccc(Cl)c1Cl	86.0*	-1.25	0.7	0.1	29.2
CCOc1c(P(=S)(N(C)C)N(C)C)c(C)nn1-c1ccccc1	88.8*	-1.43	0.2	0.1	78.5*
Cc1c2ccncc2c(C)c2c1[nH]c1ccccc12	nt	-4.4*	nt	nt	nt
Cc1nn(C)c(C)c1P(=S)(c1c(C)nn(C)c1C)N(C)C	6.4	0.196	1	0.9	2.2
CCOC(=O)C1C(=O)NC2(C)CC1c1cc(OC)ccc1O2 (stereo unspecified)	2.3	-0.0713	1	1	-2.9
COc1ccccc1N1C(=O)NC(=O)C2(Cc3cc(C)ccc3N(C)C2)C1=O (stereo unspecified)	43.1	-0.425	0.3	0.6	68.1*
CC12CCCCC1=NC(c1ccc(Br)cc1)N2O (stereo unspecified)	37.5	0.0287	0.9	0.6	11.6
